Bioassay records deposited in PubChem by National Center for Advancing Translational Sciences (NCATS).
Lassa entry inh – inhibitors of Lassa virus binding or cell entry. Lassa virus pseudotype entry inhibition, cell reporter. 300,000 tested, 1.2% active. Potency, µM (highest dose often 37.9 µM), for the others: at the highest dose activity change, negative = inhibition, hits mostly inhibitors; calls by dose curve; tested in HEK293 cells; further: potency means the concentration at half of the fitted maximal effect; on the % scale 0 is the no-effect control and ±100 the full control effect; nearly all actives have a fitted effect of over 50% in size
Shiga toxin inh – blocks Shiga toxin action in Vero cells | Vero cells, Shiga toxin protein synthesis inhibition reporter | inhibition, % at 38.7 µM | 290,000 tested, 9.2% active; in the data active means inhibition mostly above about 28%, no sharp cut-off; inactive means mostly below about 43%; further: 0% is about no effect
Pf growth 48h – inhibits P. falciparum growth in the first generation, 48 h; 310,000 tested, 5.9% active; Potency, µM (highest dose often 28.7 µM), for the others: top-dose activity change, negative = inhibition, hits mostly inhibitors; P. falciparum luciferase growth in erythrocytes, 48 h; further: potency means the concentration at half of the fitted maximal effect; on the % scale 0 is the no-effect control and ±100 the full control effect
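Read-out is firefly luciferase luminescence from an integrated reporter in P. falciparum, so falling signal marks reduced parasite growth. Infected erythrocytes were at 2% hematocrit and 0.1% parasitemia (final) in Albumax-supplemented RPMI 1640.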
Pf growth 96h – P. falciparum growth inhibition at 96 hours; P. falciparum luciferase reporter growth, 96 h; Potency, µM (top dose mostly 28.7 µM), for inactives: at the highest dose activity change, negative = inhibition, usual class: inhibitors; 320,000 tested, 6.9% active; further: potency means the concentration at half of the fitted maximal effect; on the % scale 0 is the no-effect control and ±100 the full control effect
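Compounds incubated with erythrocytes infected by luciferase-expressing P. falciparum (2% hematocrit, 0.05% parasitemia final) for 96 hours, 37 C in 5% CO2. Growth inhibition scored as decreased luciferase luminescence.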
CHX counter – affects cycloheximide protein synthesis inhibition readout, counter-screen; cell reporter, cycloheximide protein synthesis inhibition counterscreen; max response, %; 300,000 tested, 12% active; in the data active means max response mostly above about 13%, no sharp cut-off; inactive means mostly below about 14%; further: read at 38.3 µM for the half of the compounds with a filed dose; 0% is about no effect
MARV entry inh – blocks Marburg virus binding to or entry into cells; AID 540276; Marburg virus pseudotyped entry inhibition, cell reporter; 300,000 tested, 1.8% active; Potency, µM (highest dose often 37.8 µM), for the others: at the highest dose activity change, negative = inhibition, actives largely listed as inhibitors; calls by dose curve; tested in HEK293 cells; further: potency means the concentration at half of the fitted maximal effect; on the % scale 0 is the no-effect control and ±100 the full control effect
An asterisk follows results filed as active; ? = inconclusive; . = no result given; + = active, no number; [ ] = remark or other dose. The list is not random: actives were taken first. Their share in the collection is about 19%. Unless noted, the call rests on the fitted dose curve; in most records, active means well fitted inhibition curve with a large enough effect; inconclusive means small, poorly fitted or top-dose-only effect, or another doubt; inactive means no such curve, though single readings can be large or run the other way.

SMILES	Lassa entry inh	Shiga toxin inh	Pf growth 48h	Pf growth 96h	CHX counter	MARV entry inh
Cc1cc(NC(=O)CSc2ccc(-c3cccc([N+](=O)[O-])c3)nn2)no1	15%	-9	31%	59%	0	-22%
Cc1ccc(CN2CCC(CNC(=O)c3ccc(NC(=O)C4=CSCCO4)cc3)CC2)cc1	.	22	?	?	10	.
Cc1cccc(-c2cc(C(=O)NCc3ccccn3)c3ccccc3n2)c1	-2%	25	?	?	15	-18%
COc1ccc(/C=C/C(=O)Nc2ccccc2Cl)cc1S(=O)(=O)N1CCOCC1	.	-1	10µM*	10µM*	15	.
COc1cccc(CNC(=O)c2cc3c(=O)n(C)c4ccccc4c3n2C)c1	20%[46.1 µM]	.	.	.	.	2%[46.1 µM]
CC1=CC(=C(C#N)C#N)C=C(C)N1Cc1ccc(Cl)cc1	11%	-6	2.1µM*	-89%	8	-12%[46.1 µM]
O=C(NCc1cccs1)c1ccccc1	13%	-1	.	-16%	-3	-1%
CS(=O)(=O)c1ccc2nc(NC(=O)C3CC(=O)N(c4ccc(F)cc4)C3)sc2c1 (centres undefined)	?	-4	-5%	-25%	-2	15%[46.1 µM]
COc1ccc(C2c3[nH]c4ccccc4c3C[C@H]3C(=O)N(C4CCN(Cc5ccccc5)CC4)CC(=O)N23)cc1OC (some centres undefined)	.	-7	1.5µM*	1.5µM*	-2	.
Cc1ccc(C(=O)/C=C\Nc2ccc(C)c(C)c2)cc1	?	109*	255%	246%	100*	?
COc1ccc(NC(=O)CN2C(=O)C(c3ccccc3)=NC23CCC(C)CC3)cc1Cl (centres undefined)	-22%[46.1 µM]	.	.	.	.	20µM*
CC(C)C[C@H](NC(=O)c1[nH]cnc1C(=O)N[C@@H](Cc1ccccc1)C(=O)OCc1ccccc1)C(=O)OCc1ccccc1	.	17	?	?	0	.
COc1ccc(N2CCN(CCCNC(=O)C(=O)c3c[nH]c4ccccc34)CC2)cc1	?	16	3.7µM*	2.1µM*	-1	?
Cc1cccc(NC(=O)N2CCN(Cc3ccccc3)CC2)c1	3%	+	67%	67%	21*	22%
COc1ccccc1OC(C)C(=O)N(Cc1ccco1)C1CCS(=O)(=O)C1 (centres undefined)	.	25*	33%	?	14*	.
COc1ccc(-n2nc(C(=O)NCC(=O)NC3CCCCCC3)c3ccccc3c2=O)c(OC)c1	-19%[46.1 µM]	4	?	?	-2	14%[46.1 µM]
Cc1cc(C)c(C)c(OCC(=O)O/N=C(\N)c2ccncc2)c1	-1%[46.1 µM]	-4	?	49%	-2	?
Cc1cc(NC2CCCCC2)nc(-c2ccccc2O)n1	?	44	?	20%	15*	?
O=C(COC(=O)c1ccccc1S(=O)(=O)N1CCCCC1)NCC(F)(F)F	11%	-4	-12%	13µM*	-3	-21%
CC(C)CC1C(C#N)=C(N)Oc2n[nH]c(-c3ccccc3)c21 (centres undefined)	2%	-4	-17%	?	-2	0%
O=C(O)c1ccccc1N/C=C\[N+](=O)[O-]	-14%[46.1 µM]	29	9%	?	-5	-17%[46.1 µM]
O=c1[nH]c(/C=C/c2cccc3ccccc23)nc2ccccc12	0%	46	?	17%	27	?
COc1cc(C(=O)Nc2c(-c3ccccn3)c(=O)c3ccccc3n2C)cc(OC)c1OC	.	14	-3%	.	-6	.
CCc1cccc(C)c1NC(=O)CN1CCN(S(=O)(=O)c2ccc(C(C)(C)C)cc2)CC1	-3%	.	1.7µM*	0.93µM*	.	-24%[46.1 µM]
CCOc1ccc(NC(=O)N2CCC(NC(=O)C(Cc3ccccc3OC)NC(C)=O)CC2)cc1 (centres undefined)	6%	-12	-4%	8%	4	2%[46.1 µM]
SMILES	Lassa entry inh	Shiga toxin inh	Pf growth 48h	Pf growth 96h	CHX counter	MARV entry inh
CCCCC(=O)Nc1ccc(C(=O)c2ccccc2)cc1	17%[46.1 µM]	49*	26%	32%	35*	?
CC(CCc1ccccc1)NC(=O)c1ccc(-n2cncn2)c([N+](=O)[O-])c1 (centres undefined)	18%	.	-23%	3%	.	-6%
O=C(NCc1ccc(F)cc1)C(c1ccc(F)cc1)N(C(=O)c1csnn1)C1CC1 (centres undefined)	-2%[46.1 µM]	-4	-10%	-15%	-4	?
O=C(CCc1nnc2ccc(NCc3ccccc3)nn12)NC1CCCCC1	24%[46.1 µM]	7	8%	12µM*	2	-1%[46.1 µM]
COc1ccc(NC(=O)/C(C#N)=C\c2ccc(Br)o2)cc1	.	25	1%	-2%	22*	.
CCc1ccc(C(=O)NNc2cc(Cl)ccc2Cl)cc1	.	13	?	13%	2	.
CC(C)c1onc(C(=O)N2CCN(C(c3ccccc3)c3ccccc3)CC2)c1[N+](=O)[O-]	8%	8	?	?	5	-2%
CC(C)c1ccc(/C=C/C2=NNC(=O)CC2)cc1	?	85*	95%	111%	32*	?
CC(=O)c1ccc(N=Cc2c(O)n(-c3cc(Cl)ccc3N3CCOCC3)c(=O)c3ccccc23)cc1	1%	5	0.66µM*	.	16	?
COC(=O)c1c(-c2ccccc2Cl)noc1-c1cnc(N)nc1C(F)(F)F	14%	-2	-4%	54%	-1	-9%[46.1 µM]
O=C(Nc1ccc2nc3n(c(=O)c2c1)CCCC3)c1cccc(F)c1	.	39*	0%	115%	42*	.
C=CCOc1ccc(CNc2nn[nH]n2)cc1OC	13%	-15	.	13%	10	24%
O=C(N/N=C/c1ccc2c(c1)OCO2)c1ccc(NS(=O)(=O)c2cccs2)cc1	-8%	81*	22%	16%	24*	?
CC(=O)c1sc(NC(=O)COc2ccc([N+](=O)[O-])cc2)nc1C	21%[46.1 µM]	-1	16%	15µM*	3	20%[46.1 µM]
CCOC(=O)Nc1cccc(OCC(=O)Nc2ccccc2OC)c1	?	-3	-22%	?	-1	-32%
CCC(Sc1nc2sc(C(=O)OC)c(C)c2c(=O)n1N)C(=O)NCC1CCCO1 (centres undefined)	-25%[14.3 µM]	-1	?	4.7µM*	-2	-10%
O=S(=O)(c1ccccc1)N1CCN(c2nc3ccccc3s2)CC1	7%	24	29%	.	12	6%
Cc1ccccc1C(=O)NC1CCN(CC(=O)Nc2ccc(Br)cc2)CC1	-16%[46.1 µM]	1	-20%	3%	2	-1%[46.1 µM]
CCOC(=O)c1c(C)[nH]c(C)c1C(=O)COC(=O)c1sccc1C	3%	.	?	?	.	5%
COc1ccc(NC(=O)C2C3CCC(O3)C2C(=O)O)c(OC)c1 (centres undefined)	-23%[46.1 µM]	37	-3%	?	29*	?
O=C(Nc1cccnc1)C12CC3CC(CC(C3)C1)C2	5%	23	-25%	23%	-1	-19%
CCCc1cc(=O)n2[nH]c(-c3ccc(Cl)cc3)cc2n1	.	92*	0%	?	57*	.
O=C(CCc1nc(-c2ccccn2)no1)NCc1ccc2c(c1)OCO2	14%	26	6%	13%	0	19%[46.1 µM]
CN(Cc1c(F)cccc1Cl)C(=O)c1cnc2ccccc2n1	9%	43	?	8%	12*	?
CC(=O)c1ccc(N2CCCC2)c(F)c1	.	81*	43%	.	17*	2%
CC(=O)N=c1sc2cc(C)ccc2n1C	19%	147*	82%	9.3µM*	29*	9%
CCc1ccc(-c2[nH]c3c(c2-c2c(-n4cccc4)n(C)c(=O)[nH]c2=O)c(=O)[nH]c(=O)n3C)cc1	-6%[46.1 µM]	.	.	.	.	2%[46.1 µM]
O=C(O)CSc1ncnc2scc(-c3ccccc3)c12	22%	37	9%	9%	-3	-1%[46.1 µM]
